# Assays:
# Assay in all cases: DAPPL (digital affinity profiling via proximity ligation, sequencing); 10 mM Tris-HCl pH 7.5, 50 mM NaCl, 1 mM DTT, 4% glycerol, room temperature, 30 min; GST-TFs on glutathione beads, 16-mer random dsDNA library, 0.1% formaldehyde crosslink after washing; high values mean tight binding
# FLI1 = molecular target: T1, FLI1 (Homo sapiens, UniProt Q01543 1-452); settings: protein: recombinant; tags: N-terminal GST; dsDNA, one strand shown
# T1 sequence: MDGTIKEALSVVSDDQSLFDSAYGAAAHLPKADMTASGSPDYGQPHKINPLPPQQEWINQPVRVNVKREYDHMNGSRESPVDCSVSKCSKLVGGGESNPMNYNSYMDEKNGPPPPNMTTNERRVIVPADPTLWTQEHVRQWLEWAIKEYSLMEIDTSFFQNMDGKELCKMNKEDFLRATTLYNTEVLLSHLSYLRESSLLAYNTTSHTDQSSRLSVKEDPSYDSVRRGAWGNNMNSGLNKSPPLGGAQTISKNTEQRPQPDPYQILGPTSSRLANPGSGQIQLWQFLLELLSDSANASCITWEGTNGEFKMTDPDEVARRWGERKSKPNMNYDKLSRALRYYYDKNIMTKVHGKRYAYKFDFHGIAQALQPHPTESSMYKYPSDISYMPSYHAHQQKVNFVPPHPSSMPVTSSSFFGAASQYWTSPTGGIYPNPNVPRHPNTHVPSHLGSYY
# How it was run: (§1)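 Binding signal is defined as a hexamer's read frequency for one factor over its frequency for the tag-only sample. To obtain reads, GST-fused human transcription factors were expressed in yeast, captured on glutathione beads, barcoded with DNA and pooled with that sample. Pools met 200 nmole of a 16-mer random double-stranded DNA library in Tris/NaCl/DTT/glycerol buffer for 30 min at room temperature before washing, 0.1% formaldehyde crosslinking, proximity ligation (BsaI/T4 ligase, 1 h, 37 °C), PCR and Illumina NextSeq500 sequencing.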
# ELK1 = molecular target: T2, ELK1 (Homo sapiens, UniProt P19419 1-428); settings: protein: recombinant; tags: N-terminal GST; dsDNA, one strand shown
# T2 sequence: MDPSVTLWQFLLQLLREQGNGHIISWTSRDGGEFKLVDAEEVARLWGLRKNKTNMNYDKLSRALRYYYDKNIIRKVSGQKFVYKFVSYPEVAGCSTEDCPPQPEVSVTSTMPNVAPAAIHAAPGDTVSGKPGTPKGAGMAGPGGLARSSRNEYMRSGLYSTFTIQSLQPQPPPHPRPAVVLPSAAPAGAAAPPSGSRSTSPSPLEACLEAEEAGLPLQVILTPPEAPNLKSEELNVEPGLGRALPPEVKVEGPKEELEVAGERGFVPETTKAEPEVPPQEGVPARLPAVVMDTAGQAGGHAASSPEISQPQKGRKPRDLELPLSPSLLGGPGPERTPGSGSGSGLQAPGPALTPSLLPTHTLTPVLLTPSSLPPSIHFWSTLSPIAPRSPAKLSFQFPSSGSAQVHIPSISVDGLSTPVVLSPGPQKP
# How it was run: as §1
# GABPA = molecular target: T3, GABPA (Homo sapiens, UniProt Q06546 1-454); settings: protein: recombinant; tags: N-terminal GST; dsDNA, one strand shown
# T3 sequence: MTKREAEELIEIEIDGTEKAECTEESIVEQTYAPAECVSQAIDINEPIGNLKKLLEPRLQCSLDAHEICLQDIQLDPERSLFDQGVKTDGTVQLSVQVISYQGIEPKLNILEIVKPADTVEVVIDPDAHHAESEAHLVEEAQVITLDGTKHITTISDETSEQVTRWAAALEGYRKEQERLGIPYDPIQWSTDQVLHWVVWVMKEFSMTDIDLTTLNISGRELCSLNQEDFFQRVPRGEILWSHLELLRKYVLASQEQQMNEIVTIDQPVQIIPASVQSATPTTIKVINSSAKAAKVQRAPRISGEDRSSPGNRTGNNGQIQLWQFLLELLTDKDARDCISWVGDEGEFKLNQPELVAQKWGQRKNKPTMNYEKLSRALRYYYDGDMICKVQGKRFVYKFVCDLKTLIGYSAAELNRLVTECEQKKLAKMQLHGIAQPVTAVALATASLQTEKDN
# How it was run: as §1
# ERG = molecular target: T4, ERG (Homo sapiens, UniProt P11308 1-479); settings: protein: recombinant; tags: N-terminal GST; dsDNA, one strand shown
# T4 sequence: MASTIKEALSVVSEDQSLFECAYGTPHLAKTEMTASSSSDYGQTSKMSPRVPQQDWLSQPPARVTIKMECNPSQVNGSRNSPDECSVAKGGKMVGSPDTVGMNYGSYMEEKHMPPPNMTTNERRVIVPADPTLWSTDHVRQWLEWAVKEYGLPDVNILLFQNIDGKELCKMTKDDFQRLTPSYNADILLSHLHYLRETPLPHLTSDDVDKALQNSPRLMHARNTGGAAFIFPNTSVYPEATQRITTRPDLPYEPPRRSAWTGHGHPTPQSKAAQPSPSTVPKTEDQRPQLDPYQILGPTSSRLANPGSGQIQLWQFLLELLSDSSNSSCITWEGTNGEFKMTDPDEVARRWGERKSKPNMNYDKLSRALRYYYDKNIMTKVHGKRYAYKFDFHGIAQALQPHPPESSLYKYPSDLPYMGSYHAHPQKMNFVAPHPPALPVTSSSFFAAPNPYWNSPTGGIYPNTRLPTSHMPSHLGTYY
# How it was run: as §1
# ELF1 = ELF1 (Homo sapiens, UniProt P32519 1-619); settings: protein: recombinant; tags: N-terminal GST; dsDNA, one strand shown
# ELF1, sequence (P32519 whole entry): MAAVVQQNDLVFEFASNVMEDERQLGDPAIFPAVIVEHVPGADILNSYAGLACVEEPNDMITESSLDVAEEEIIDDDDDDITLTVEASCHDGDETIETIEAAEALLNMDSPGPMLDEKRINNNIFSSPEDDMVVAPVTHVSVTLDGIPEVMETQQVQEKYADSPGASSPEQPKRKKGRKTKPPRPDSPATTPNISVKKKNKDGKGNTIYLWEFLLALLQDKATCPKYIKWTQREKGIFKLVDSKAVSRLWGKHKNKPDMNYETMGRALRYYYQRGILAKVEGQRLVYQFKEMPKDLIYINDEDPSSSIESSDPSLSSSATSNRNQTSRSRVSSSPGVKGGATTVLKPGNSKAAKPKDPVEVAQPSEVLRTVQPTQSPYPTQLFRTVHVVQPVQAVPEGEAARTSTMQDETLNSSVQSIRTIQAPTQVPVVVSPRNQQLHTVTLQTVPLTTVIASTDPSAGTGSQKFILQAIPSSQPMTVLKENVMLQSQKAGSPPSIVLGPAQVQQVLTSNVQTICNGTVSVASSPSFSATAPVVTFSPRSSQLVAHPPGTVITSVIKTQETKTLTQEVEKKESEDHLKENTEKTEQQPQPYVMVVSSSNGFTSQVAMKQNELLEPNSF
# How it was run: as §1
# EHF = molecular target: T5, EHF (Homo sapiens, UniProt Q9NZC4 1-300); settings: protein: recombinant; tags: N-terminal GST; dsDNA, one strand shown
# T5 sequence: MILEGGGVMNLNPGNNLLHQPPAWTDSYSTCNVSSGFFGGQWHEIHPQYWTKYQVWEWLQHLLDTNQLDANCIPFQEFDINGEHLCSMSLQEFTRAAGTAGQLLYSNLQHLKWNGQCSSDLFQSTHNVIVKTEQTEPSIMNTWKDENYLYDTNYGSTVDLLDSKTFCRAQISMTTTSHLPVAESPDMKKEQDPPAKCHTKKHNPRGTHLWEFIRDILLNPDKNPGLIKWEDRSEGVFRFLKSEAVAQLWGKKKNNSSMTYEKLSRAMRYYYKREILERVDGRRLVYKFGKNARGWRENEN
# How it was run: as §1
# SPI1 = SPI1 (Homo sapiens, UniProt P17947 1-270); settings: protein: recombinant; tags: N-terminal GST; dsDNA, one strand shown
# How it was run: as §1
# SPIB = SPIB (Homo sapiens, UniProt Q01892 1-262); settings: protein: recombinant; tags: N-terminal GST; dsDNA, one strand shown
# SPIB, sequence (Q01892 whole entry): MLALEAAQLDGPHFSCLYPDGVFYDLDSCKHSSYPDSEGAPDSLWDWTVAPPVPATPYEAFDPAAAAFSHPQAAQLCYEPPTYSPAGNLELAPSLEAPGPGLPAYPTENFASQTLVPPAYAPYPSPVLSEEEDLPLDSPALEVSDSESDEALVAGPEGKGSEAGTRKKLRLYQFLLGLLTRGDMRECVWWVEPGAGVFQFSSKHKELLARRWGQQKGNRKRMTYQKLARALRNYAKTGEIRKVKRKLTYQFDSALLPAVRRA
# How it was run: as §1
# ELK3 = molecular target: T6, ELK3 (Homo sapiens, UniProt P41970 1-407); settings: protein: recombinant; tags: N-terminal GST; dsDNA, one strand shown
# T6 sequence: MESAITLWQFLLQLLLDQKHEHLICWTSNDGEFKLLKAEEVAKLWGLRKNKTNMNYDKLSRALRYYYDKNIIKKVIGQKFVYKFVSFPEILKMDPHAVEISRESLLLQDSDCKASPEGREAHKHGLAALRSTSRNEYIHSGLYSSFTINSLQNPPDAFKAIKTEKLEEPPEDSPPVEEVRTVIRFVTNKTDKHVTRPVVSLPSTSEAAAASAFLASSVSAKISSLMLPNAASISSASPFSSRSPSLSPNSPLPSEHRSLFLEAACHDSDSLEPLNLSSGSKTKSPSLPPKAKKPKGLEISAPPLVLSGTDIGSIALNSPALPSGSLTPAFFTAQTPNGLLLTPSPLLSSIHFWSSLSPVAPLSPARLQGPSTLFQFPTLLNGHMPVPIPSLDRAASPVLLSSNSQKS
# How it was run: as §1
# FEV = molecular target: T7, FEV (Homo sapiens, UniProt Q99581 1-238); settings: protein: recombinant; tags: N-terminal GST; dsDNA, one strand shown
# T7 sequence: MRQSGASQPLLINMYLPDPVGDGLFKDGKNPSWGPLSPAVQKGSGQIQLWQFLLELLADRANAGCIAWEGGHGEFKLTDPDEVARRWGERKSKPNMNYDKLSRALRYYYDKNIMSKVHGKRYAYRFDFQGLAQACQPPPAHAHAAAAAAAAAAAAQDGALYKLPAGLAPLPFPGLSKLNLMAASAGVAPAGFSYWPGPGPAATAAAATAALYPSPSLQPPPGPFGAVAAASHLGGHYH
# How it was run: as §1
# ETV5 = ETV5 (Homo sapiens, UniProt P41161 1-510); settings: protein: recombinant; tags: N-terminal GST; dsDNA, one strand shown
# ETV5, sequence (P41161 whole entry): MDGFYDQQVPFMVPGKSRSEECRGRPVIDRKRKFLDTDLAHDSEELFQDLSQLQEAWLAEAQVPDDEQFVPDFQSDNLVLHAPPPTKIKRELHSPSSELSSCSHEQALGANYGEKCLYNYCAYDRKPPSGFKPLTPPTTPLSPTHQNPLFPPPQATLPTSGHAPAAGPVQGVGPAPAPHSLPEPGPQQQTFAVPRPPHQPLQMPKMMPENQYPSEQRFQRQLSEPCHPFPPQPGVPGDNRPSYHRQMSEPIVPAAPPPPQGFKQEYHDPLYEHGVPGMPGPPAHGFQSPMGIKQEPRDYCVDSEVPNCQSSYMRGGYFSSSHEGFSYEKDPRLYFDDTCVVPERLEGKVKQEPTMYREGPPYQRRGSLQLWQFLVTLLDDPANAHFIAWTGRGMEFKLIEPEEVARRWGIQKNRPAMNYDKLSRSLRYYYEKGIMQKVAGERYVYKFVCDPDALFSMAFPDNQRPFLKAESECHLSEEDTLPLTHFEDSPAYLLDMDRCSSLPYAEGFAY
# How it was run: as §1
# HSF1 = HSF1 (Homo sapiens, UniProt Q00613 1-529); settings: protein: recombinant; tags: N-terminal GST; chain copies: 3; dsDNA, one strand shown
# HSF1, sequence (Q00613 whole entry): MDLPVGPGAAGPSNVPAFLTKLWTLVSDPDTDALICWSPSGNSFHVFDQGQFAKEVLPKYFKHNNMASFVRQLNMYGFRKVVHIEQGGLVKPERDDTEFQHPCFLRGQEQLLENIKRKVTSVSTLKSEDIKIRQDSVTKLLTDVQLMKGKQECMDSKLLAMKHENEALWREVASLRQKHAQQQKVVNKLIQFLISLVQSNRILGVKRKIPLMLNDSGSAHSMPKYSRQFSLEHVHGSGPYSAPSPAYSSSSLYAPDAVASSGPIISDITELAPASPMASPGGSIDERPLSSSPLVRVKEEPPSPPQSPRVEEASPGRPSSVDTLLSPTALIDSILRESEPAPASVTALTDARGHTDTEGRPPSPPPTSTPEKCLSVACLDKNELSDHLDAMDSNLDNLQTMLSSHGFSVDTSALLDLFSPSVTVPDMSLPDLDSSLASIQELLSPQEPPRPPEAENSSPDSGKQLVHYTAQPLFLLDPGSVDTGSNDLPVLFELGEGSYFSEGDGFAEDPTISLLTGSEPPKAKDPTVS
# How it was run: as §1
# SPIC = molecular target: T8, SPIC (Homo sapiens, UniProt Q8N5J4 1-248); settings: protein: recombinant; tags: N-terminal GST; dsDNA, one strand shown
# T8 sequence: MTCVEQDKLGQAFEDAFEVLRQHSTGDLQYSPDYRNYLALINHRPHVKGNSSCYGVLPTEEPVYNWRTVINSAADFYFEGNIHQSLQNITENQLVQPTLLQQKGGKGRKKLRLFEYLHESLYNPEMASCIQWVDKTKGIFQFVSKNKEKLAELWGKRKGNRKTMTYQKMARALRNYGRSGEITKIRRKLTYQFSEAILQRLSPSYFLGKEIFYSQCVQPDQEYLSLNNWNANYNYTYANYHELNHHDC
# How it was run: as §1
# ELF4 = ELF4 (Homo sapiens, UniProt Q99607 1-663); settings: protein: recombinant; tags: N-terminal GST; dsDNA, one strand shown
# ELF4, sequence (Q99607 whole entry): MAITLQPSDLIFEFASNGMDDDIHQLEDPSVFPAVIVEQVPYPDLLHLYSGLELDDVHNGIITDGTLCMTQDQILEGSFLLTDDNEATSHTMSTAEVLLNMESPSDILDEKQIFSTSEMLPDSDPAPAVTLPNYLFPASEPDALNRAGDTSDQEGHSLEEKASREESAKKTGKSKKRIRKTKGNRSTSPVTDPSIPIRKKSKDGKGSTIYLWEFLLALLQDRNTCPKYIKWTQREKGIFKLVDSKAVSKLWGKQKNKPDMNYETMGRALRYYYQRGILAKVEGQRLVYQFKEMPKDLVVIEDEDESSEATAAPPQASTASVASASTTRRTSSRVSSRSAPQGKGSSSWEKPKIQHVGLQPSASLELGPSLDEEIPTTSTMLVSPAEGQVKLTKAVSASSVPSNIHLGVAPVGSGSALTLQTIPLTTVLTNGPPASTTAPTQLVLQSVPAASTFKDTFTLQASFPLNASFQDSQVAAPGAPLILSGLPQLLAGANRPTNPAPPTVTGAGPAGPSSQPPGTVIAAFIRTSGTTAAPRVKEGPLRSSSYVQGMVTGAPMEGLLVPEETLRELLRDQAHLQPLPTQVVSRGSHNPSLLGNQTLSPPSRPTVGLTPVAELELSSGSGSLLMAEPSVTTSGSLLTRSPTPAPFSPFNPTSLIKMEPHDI
# How it was run: as §1
# ELK4 = molecular target: T9, ELK4 (Homo sapiens, UniProt P28324-2 1-405); settings: protein: recombinant; tags: N-terminal GST; dsDNA, one strand shown
# T9 sequence: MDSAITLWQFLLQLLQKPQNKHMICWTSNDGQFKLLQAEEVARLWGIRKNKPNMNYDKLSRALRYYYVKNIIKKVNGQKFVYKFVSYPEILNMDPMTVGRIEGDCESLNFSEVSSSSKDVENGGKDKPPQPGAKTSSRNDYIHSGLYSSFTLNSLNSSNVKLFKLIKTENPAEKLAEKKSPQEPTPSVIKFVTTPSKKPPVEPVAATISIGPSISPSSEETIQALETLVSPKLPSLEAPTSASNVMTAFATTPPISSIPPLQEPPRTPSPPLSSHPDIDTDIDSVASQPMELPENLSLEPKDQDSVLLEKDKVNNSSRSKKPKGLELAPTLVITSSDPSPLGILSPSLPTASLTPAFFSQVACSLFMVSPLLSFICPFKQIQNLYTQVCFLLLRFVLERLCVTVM
# How it was run: as §1
# ETV2 = molecular target: T10, ETV2 (Homo sapiens, UniProt O00321 1-342); settings: protein: recombinant; tags: N-terminal GST; dsDNA, one strand shown
# T10 sequence: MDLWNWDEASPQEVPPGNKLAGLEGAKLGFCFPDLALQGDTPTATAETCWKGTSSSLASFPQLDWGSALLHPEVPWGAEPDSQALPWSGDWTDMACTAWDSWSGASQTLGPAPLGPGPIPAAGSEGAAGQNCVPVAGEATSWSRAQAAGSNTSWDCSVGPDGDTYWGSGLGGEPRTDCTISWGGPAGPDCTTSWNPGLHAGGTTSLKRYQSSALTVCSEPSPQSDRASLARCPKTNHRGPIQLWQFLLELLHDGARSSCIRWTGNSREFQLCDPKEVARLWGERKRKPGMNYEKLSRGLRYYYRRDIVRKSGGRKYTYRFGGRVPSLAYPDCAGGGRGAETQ
# How it was run: as §1
# ELF3 = molecular target: T11, ELF3 (Homo sapiens, UniProt P78545 1-371); settings: protein: recombinant; tags: N-terminal GST; dsDNA, one strand shown
# T11 sequence: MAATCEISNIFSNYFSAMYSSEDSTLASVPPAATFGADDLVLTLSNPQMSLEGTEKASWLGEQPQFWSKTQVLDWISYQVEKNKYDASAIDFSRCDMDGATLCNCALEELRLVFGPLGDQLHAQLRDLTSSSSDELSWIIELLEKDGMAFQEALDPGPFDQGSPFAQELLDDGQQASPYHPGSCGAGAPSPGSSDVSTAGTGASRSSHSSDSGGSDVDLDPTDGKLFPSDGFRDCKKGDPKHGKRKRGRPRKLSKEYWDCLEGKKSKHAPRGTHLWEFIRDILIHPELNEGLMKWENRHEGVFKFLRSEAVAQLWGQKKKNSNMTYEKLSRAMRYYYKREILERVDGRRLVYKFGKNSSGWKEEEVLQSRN
# How it was run: as §1
# CRX = CRX (Homo sapiens, UniProt O43186 1-299); settings: protein: recombinant; tags: N-terminal GST; dsDNA, one strand shown
# CRX, sequence (O43186 whole entry): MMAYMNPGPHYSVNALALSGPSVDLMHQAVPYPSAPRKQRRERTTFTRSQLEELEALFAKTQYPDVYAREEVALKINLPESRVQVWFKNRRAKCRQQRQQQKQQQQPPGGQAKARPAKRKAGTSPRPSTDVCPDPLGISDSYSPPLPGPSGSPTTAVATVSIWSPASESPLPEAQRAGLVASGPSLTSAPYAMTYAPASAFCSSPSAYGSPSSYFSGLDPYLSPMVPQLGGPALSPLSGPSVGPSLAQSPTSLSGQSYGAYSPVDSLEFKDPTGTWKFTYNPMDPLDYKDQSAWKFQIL
# How it was run: as §1
# ETV1 = ETV1 (Homo sapiens, UniProt P50549 1-477); settings: protein: recombinant; tags: N-terminal GST; dsDNA, one strand shown
# ETV1, sequence (P50549 whole entry): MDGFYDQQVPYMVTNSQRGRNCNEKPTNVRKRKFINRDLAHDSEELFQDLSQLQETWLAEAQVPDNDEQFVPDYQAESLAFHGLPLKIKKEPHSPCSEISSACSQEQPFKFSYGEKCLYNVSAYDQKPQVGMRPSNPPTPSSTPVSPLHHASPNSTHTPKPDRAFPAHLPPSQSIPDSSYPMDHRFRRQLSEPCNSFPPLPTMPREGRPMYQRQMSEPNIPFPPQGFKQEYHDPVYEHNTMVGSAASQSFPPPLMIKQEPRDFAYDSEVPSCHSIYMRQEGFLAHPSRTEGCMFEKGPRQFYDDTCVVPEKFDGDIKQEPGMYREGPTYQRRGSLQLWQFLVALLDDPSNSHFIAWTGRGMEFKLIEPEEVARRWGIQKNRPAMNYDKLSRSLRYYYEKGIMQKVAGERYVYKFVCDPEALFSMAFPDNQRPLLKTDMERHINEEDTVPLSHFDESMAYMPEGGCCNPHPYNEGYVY
# How it was run: as §1
sequence,measurement,setting,value
TCTGCC,binding signal,FLI1,"1.49 fold enrichment (6-mer frequency, TF over GST control)"
same,binding signal,ELK1,"1.36 fold enrichment (6-mer frequency, TF over GST control)"
same,binding signal,GABPA,"1.51 fold enrichment (6-mer frequency, TF over GST control)"
same,binding signal,ERG,"1.49 fold enrichment (6-mer frequency, TF over GST control)"
same,binding signal,ELF1,"1.54 fold enrichment (6-mer frequency, TF over GST control)"
same,binding signal,EHF,"1.37 fold enrichment (6-mer frequency, TF over GST control)"
same,binding signal,SPI1,"1.37 fold enrichment (6-mer frequency, TF over GST control)"
same,binding signal,SPIB,"1.32 fold enrichment (6-mer frequency, TF over GST control)"
same,binding signal,ELK3,"1.18 fold enrichment (6-mer frequency, TF over GST control)"
same,binding signal,FEV,"1.38 fold enrichment (6-mer frequency, TF over GST control)"
same,binding signal,ETV5,"1.27 fold enrichment (6-mer frequency, TF over GST control)"
same,binding signal,HSF1,"1.35 fold enrichment (6-mer frequency, TF over GST control)"
same,binding signal,SPIC,"1.31 fold enrichment (6-mer frequency, TF over GST control)"
same,binding signal,ELF4,"1.53 fold enrichment (6-mer frequency, TF over GST control)"
same,binding signal,ELK4,"1.59 fold enrichment (6-mer frequency, TF over GST control)"
same,binding signal,ETV2,"1.24 fold enrichment (6-mer frequency, TF over GST control)"
same,binding signal,ELF3,"1.28 fold enrichment (6-mer frequency, TF over GST control)"
same,binding signal,CRX,"1.21 fold enrichment (6-mer frequency, TF over GST control)"
same,binding signal,ETV1,"1.36 fold enrichment (6-mer frequency, TF over GST control)"

# Reference: paper PMC7862700, “An all-to-all approach to the identification of sequence-specific readers for epigenetic DNA modifications on cytosine”
